The values that follow come from PubChem BioAssay AID2025 (NMMLSC, 2009).

Out of some 330,000 compounds screened, about 980 (0.3%) were called active.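 The calls were made as follows: active = percent response vs DMSO below 50%; inconclusive = fewer than 70 events counted for the yeast strain; inactive = the rest.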 The list comes from a sample in which actives are over-represented; it also holds similar structures and randomly drawn compounds.

This test in a line: compounds altering RPL19A-GFP fluorescence, TOR branch – cell-based, S. cerevisiae, multiplex flow cytometry, MLPCN, primary screen (AID 2025).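 Also: median channel GFP fluorescence of the barcoded RPL19A-GFP strain; ratio of sample median GFP to plate DMSO average so 100% = DMSO; lower means less RPL19A-GFP as with rapamycin TOR inhibition.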 Particulars: S. cerevisiae RPL19A-GFP strain, 3 h, at 10 µM, stronger effect = lower value.
Turning to `Cc1cccc2c(CCN)c[nH]c12`, the percent response vs DMSO was 101% (inactive).
Regarding `C/C(CCc1c[nH]c2ccccc12)=N\O`, the percent response vs DMSO was 100% (inactive).
The figure for `NCCc1c[nH]c2ccc(O)cc12` is 32.1% [may fluoresce violet] (active); for `OC1/C(=C/c2ccc(C(F)(F)F)cc2)N2CCC1CC2` (stereo not given) it is 97.2% (inactive); for `OCC#CC[N+]1(CC#Cc2ccccc2)CCCC1` it is 99.6% (inactive).
